Screening data (PubChem)
A selection: hits, their analogues and other compounds. The true share with any hit is near 2.8%.
KKLEB tox: cytotoxicity in KKLEB CF airway cells, primary screen, cytotoxicity control for CF NF-kB inhibitor project, cell-based, uHTS, fluorescence assay plates; KKLEB CF airway cells viability, ATPlite luminescence, overnight; hits give low values; cells stimulated with P. aeruginosa culture filtrate; activity change (cytotoxicity), % at 5 µM; actives 0.36% (n = 360,000); AID 602141, 2011;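 active = corrected activity change at or below -50% at 5 µM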
TRPM1 prom inh: inhibitors of MITF-dependent TRPM1 promoter reporter, primary screen, cell-based, SK-MEL-5, single point, luciferase. SK-MEL-5 TRPM1 promoter luciferase, 24 h. inhibition, % at 12.5 µM. actives 0.83% (n = 330,000). AID 488899, 2010;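 active = mean inhibition across replicates of 60% or more, whatever share of single replicates reaches that level; inconclusive = some that reach 60%, reason not given; inactive = mean inhibition across replicates below 60%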
Peg3 promoter: Peg3 promoter-driven luciferase inhibitors, primary screen, cell-based, HeLa, luciferase luminescence | inhibition, % at 20 µM | AID 588405, 2011 | HeLa PEG-Prom luciferase reporter, overnight | actives 1.7% (n = 360,000);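 active = inhibition of at least 50% at 20 µM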
CF NFkB inh: inhibitors of PAF-induced NF-kB signaling, primary screen, cell-based, GFP fluorescence, uHTS; KKLEB NF-kB-GFP reporter, GFP fluorescence overnight; inhibition, % at 5 µM; actives 0.86% (n = 360,000); AID 588850, 2011;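 active = at least 50% inhibition at 5 µM, scaled per plate between neutral and stimulator controls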;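 note: PAF is a Pseudomonas aeruginosa culture filtrate used as stimulus; plate controls were PAF-stimulated DMSO wells for no effect and unstimulated DMSO wells for full effect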
HIF-2a inh: HIF-2a reporter inhibitors, primary screen, luminescence, 786-0 RCC cells. 786-0 RCC cells HIF-2a reporter, luciferase luminescence, overnight. inhibition, % at 18.8 µM. actives 0.72% (n = 360,000);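 active = inhibition of the luminescence signal of 40% or more relative to plate controls, in a single-dose primary screen at 18.75 µM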
Shn3 inh set2: reduction of Shn3 3'UTR firefly luciferase signal, primary screen, Schnurri-3 inhibitor project, cell-based, Clone20 osteoblasts, set 2 | actives 0.52% (n = 360,000) | Clone20 osteoblast Shn3 3'UTR firefly luciferase, 24 h | inhibition, % at 12.5 µM;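 active = mean inhibition of at least 75% with every replicate also reaching 75%; inconclusive = mean inhibition at least 75% but some replicate below; inactive = mean inhibition below 75%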;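 note: 0% = median of neutral control wells and 100% = pilot-screen positive control compound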
* hit, by the source's call; ? = inconclusive; / = not tested or not shown.

SMILES	KKLEB tox	TRPM1 prom inh	Peg3 promoter	CF NFkB inh	HIF-2a inh	Shn3 inh set2
O=[N+]([O-])c1cnc[nH]1	14.1	-3.5	-2.8	-10.2	-1.1	-12.8
CCOC(=O)C1(c2ccccc2)CCN(CCC(=O)Nc2ccc(OC)cc2)CC1	-11.8	/	0.4	5.1	10.3	-1.3
CCOc1cc2c(cc1OCC)-n1cccc1C(c1ccc(C(C)C)cc1)NC2 (stereo not drawn)	8.5	9.6	16.9	-11.3	-0.8	90.3*
Cc1ccc(C[n+]2c(-c3ccc(C)cc3)cc(-c3ccc(C)cc3)cc2-c2ccc(C)cc2)cc1	-63.7*	95.7*	96.7*	57.3*	89.9*	91.6*
NC(=O)c1cn(C2OC(CO)C(O)C2O)c2ncnc(N)c12 (stereo not drawn)	-83.0*	83.9*	93.2*	89.4*	67.2*	63.8
O=C1C(Br)C2CCC1C2C(=O)O (stereo not drawn)	6.0	/	2.4	6.5	9.2	-2.3
COC1CC2C=C(C)C=CC=CC(=O)NC(c3ccccc3)CC=CCCC(O)CC(=O)C2=C1O (stereo not drawn)	-85.2*	/	98.1*	91.3*	77.2*	97.9*
Cc1ccc(OCCOc2cccc(C=C3C(=O)NC(=O)NC3=O)c2)c(C)c1	1.9	-6.4	-58.4	-7.3	55.2*	7.7
CN1C2CCC1C(COC(=O)c1ccccc1)C(O)C2 (stereo not drawn)	8.0	2.5	4.4	-17.1	14.4	1.6
CSCCC(c1nnnn1Cc1ccccc1)N1CCC(n2c(=O)[nH]c3ccccc32)CC1 (stereo not drawn)	-104.4*	/	65.1*	86.7*	-16.5	78.8
CN(C)c1ccc(/C=C/[N+](=O)[O-])cc1	0.3	5.6	-16.9	3.6	11.1	-14.9
OC(c1cccc(Cl)c1)(c1cccc(Cl)c1)C1CN2CCC1CC2 (stereo not drawn)	-10.3	-1.4	96.4*	17.5	11.3	5.6
Cc1ccc(N2C(=O)NC(=O)/C(=C\C=C\c3ccco3)C2=O)cc1C	-38.1	89.9*	75.9*	79.7*	75.5*	?
CCN(CC)c1ccc(C=C2C(=O)NC(=S)NC2=O)cc1	-12.7	44.1	103.8*	65.7*	67.8*	57.4
COc1cc2c(c(OC)c1OC)-c1ccc(O)c(=O)cc1C(NC(C)=O)CC2 (stereo not drawn)	-17.7	51.4	-34.1	53.8*	-7.9	-8.0
CN1C(=O)/C(=C/c2ccc(Cl)s2)C(=O)NC1=S	-11.4	-1.5	55.4*	65.7*	19.9	3.4
CCCNC(=O)c1c(N)n(Cc2ccc3c(c2)OCO3)c2nc3ccccc3nc12	-64.5*	-1.4	41.4	51.0*	11.2	9.2
O=[N+]([O-])c1ccc(Cl)c([N+](=O)[O-])c1	-16.6	43.3	58.2*	58.3*	7.3	-7.1
CCC1CN2CCc3cc(OC)c(OC)cc3C2CC1CC1NCCc2c1[nH]c1ccc(O)cc21 (stereo not drawn)	-26.7	97.1*	98.8*	89.3*	57.5*	92.4*
Cc1cccc(N2C(=O)NC(=O)/C(=C\c3cccn3-c3ccc(Cl)cc3)C2=O)c1	-5.9	?	103.5*	44.9	14.0	40.0
Cc1cc(C)cc(N2C(=O)NC(=O)/C(=C/c3cccn3-c3ccc(Cl)cc3)C2=O)c1	1.0	50.9	99.2*	60.8*	42.8*	74.8
COc1ccc(-n2nc(C(=O)NCC(=O)N3CCC4(CC3)OCCO4)c3ccccc3c2=O)cc1OC	-1.8	-59.9	-131.1	-1.9	-96.0	-47.8
COc1ccc(C(c2nnnn2Cc2ccccc2)N2CCC(n3c(=O)[nH]c4ccccc43)CC2)cc1 (stereo not drawn)	-95.7*	/	73.6*	84.8*	-24.9	-11.5
COC(=O)C1CN(C#N)N(c2ccc(Cl)cc2)C12c1ccccc1-c1ccccc12 (stereo not drawn)	-102.3*	97.8*	108.6*	96.9*	90.4*	96.8*
C#CC[N+]1(C)[C@@H]2CC[C@H]1CC(OC(=O)C(CO)c1ccccc1)C2 (stereo partly drawn)	-0.4	-0.8	-2.5	-4.7	10.7	-25.9
SMILES	KKLEB tox	TRPM1 prom inh	Peg3 promoter	CF NFkB inh	HIF-2a inh	Shn3 inh set2
C/C(=C\c1ccc(N(C)C)cc1)[N+](=O)[O-]	-33.1	79.6*	101.4*	-5.0	93.3*	28.5
Cc1ccc(-c2cc(-c3ccc(C)cc3)[n+](-c3ccc(C(=O)O)cc3)c(-c3ccc(C)cc3)c2)cc1	-6.9	-3.2	-14.4	-4.3	2.0	2.3
COc1ccc(C(c2nnnn2-c2ccc3c(c2)OCCO3)N2CCC3(CC2)C(=O)NCN3c2ccccc2)cc1 (stereo not drawn)	-3.4	/	30.5	-4.9	0.5	-7.7
CC(C)CN1CCN(Cc2ccc(F)cc2Cl)CC1CCO (stereo not drawn)	7.5	5.7	8.5	-5.5	1.2	/
COC(=O)C1=C(c2ccc(F)cc2OCc2ccccc2)C[C@@H]2CC[C@H]1N2C(=O)NCc1ccc([N+](=O)[O-])cc1	-34.7	15.3	-11.6	13.0	-14.2	14.0
COC(=O)C1=C(c2ccc3ccccc3c2)C[C@@H]2CC[C@H]1N2C(=O)NC1CC1	-2.1	4.0	2.1	-0.4	22.5	8.5
CN1CC2CN(Cc3ccccc3)S(=O)(=O)C2C1 (stereo not drawn)	2.3	/	1.1	6.7	2.2	-6.1
Cc1cccc(C)c1-n1nnnc1C(C1CC1)N1CCC(n2c(=O)[nH]c3ccccc32)CC1 (stereo not drawn)	11.0	/	51.1*	-33.9	-7.0	7.5
O=c1[nH]c2ccccc2n1C1CCN(C(c2cccc3ccccc23)c2nnnn2-c2ccc3c(c2)OCCO3)CC1 (stereo not drawn)	-85.3*	/	70.7*	84.5*	-18.8	17.1
C=CCN1C(=O)/C(=C/c2ccc(Br)s2)C(=O)NC1=S	-5.0	2.1	10.2	5.9	14.1	2.4
CC1=CC(C)CC(C)OC(=O)CC(c2ccc(O)cc2)NC(=O)C(Cc2c(Br)[nH]c3ccccc23)N(C)C(=O)C(C)NC(=O)C(C)C1 (stereo not drawn)	-81.0*	81.2*	76.1*	90.9*	23.6	67.2
COC(=O)CC(NC(=S)N1CC2C[C@@H](C1)Cn1c2cccc1=O)C(=O)OC (stereo partly drawn)	-6.0	6.9	13.0	-3.5	12.4	6.7
COCCCn1c(N)c(C(=O)OCCOC)c2nc3ccccc3nc21	-4.1	12.3	27.1	0.2	-4.1	-4.3
O=[N+]([O-])c1ccc(O)c([N+](=O)[O-])c1	-13.3	-5.6	-1.9	22.8	-7.7	-15.4
COc1ccc2c3c1O[C@H]1C(=O)CC[C@H]4[C@@H](C2)N(C)CC[C@]314	17.3	-3.0	-4.9	1.1	7.9	13.4
NC(N)=N/N=C/c1ccc(N(c2ccccc2)c2ccccc2)cc1	-0.3	101.5*	104.7*	-5.3	94.7*	94.9*
CCN(CC)c1ccc(N=Cc2c(O)n(CCc3ccc(OC)c(OC)c3)c(=O)[nH]c2=O)cc1	-6.2	29.3	68.6*	3.4	5.7	8.0
O=C1NCN(c2ccccc2)C12CCN(C(c1nnnn1C1CCCC1)C1CC1)CC2 (stereo not drawn)	-12.0	/	21.8	4.0	12.2	-3.3
Cc1ccc(OC(=O)N(C)C[C@H]2OCc3cnnn3CCCC(=O)N([C@H](C)CO)C[C@@H]2C)cc1	18.8	/	11.9	11.4	11.7	-3.4
